Hits are enriched below; roughly 11% of the tested compounds scored in any of these assays.
HEK293 tox = HEK 293 cell cytotoxicity; Potency, µM (titrated, usually from 115 µM), inactives show at the highest dose activity change, negative = cytotoxicity, most hits filed as inhibitors; 6.6% of 94,000 active; AID 1345083; HEK 293 viability, ATP luminescence (CellTiter-Glo), 48-72 h; also: nearly all actives have a fitted effect of over 60% in size
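HEK 293 seeded at 250 cells/well receive compound via pintool. After 48 or 72 hr at 37 degree Celsius, 5% CO2 and 95% humidity, CellTiter-Glo is dispensed and luminescence read following 10 min at room temperature.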
NPR1 antag = antagonists of human natriuretic peptide receptor Npr1. P16066. HEK293 hNpr1 GloSensor cGMP, ANP-stimulated luminescence. Potency, µM (series often up to 46.3 µM), for the others: top-dose activity change, negative = inhibition, hits mostly inhibitors. 1.6% of 76,000 active; calls by dose curve; also: nearly all actives have a fitted effect of over 60% in size
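HEK293 cells stably expressing human Npr1 and cGMP GloSensor pGS-40F, loaded 2 h with 2% GloSensor reagent, given compound 30 min at room temperature. Luminescence read before and 20 min after 0.1 nM hNppA.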
NIH3T3 tox = kills NIH 3T3 cells. NIH 3T3 viability, CellTiter-Glo ATP luminescence, 48-72 h. Potency, µM (doses to about 96.7 µM), for inactives: at the highest dose activity change, negative = cytotoxicity, usual class: inhibitors. 4.3% of 94,000 active; also: nearly all actives have a fitted effect of over 55% in size
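NIH 3T3 cells at 400 cells/well received 23 nL of compound by pintool and were incubated 48 or 72 h at 37 °C. Viability was read as ATP-coupled CellTiter-Glo luminescence.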
Luciferase inh = inhibitors of firefly (Photinus pyralis) luciferase | P08659 | purified P. pyralis luciferase, luminescence, biochemical | Potency, µM (top dose mostly 115 µM), usual class: inhibitors | 2.5% of 76,000 active | AID 1347043; also: nearly all actives have a fitted effect of over 65% in size
Target sequence (P08659 whole entry, looked up): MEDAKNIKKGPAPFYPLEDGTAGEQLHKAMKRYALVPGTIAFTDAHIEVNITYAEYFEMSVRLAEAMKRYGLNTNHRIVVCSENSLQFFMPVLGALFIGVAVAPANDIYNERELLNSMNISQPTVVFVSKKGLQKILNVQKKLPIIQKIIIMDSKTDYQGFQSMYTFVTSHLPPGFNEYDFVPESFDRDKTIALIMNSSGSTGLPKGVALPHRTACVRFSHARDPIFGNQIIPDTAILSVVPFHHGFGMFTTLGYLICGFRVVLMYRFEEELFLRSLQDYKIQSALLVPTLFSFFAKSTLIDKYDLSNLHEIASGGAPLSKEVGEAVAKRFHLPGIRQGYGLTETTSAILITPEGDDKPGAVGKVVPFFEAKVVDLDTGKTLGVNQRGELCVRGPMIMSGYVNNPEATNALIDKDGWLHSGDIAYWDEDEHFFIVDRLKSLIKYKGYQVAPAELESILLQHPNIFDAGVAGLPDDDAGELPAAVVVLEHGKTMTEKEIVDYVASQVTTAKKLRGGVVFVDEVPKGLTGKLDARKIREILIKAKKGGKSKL
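Luminescence read by CCD imager after adding enzyme (10nM final) to wells holding compound, titrated in qHTS. Substrates 10uM each D-luciferin and ATP; buffer 50mM Tris acetate pH 7.5, 10mM Mg acetate, Tween-20, BSA.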
* = called active by the depositor; ! = not confirmed by another sample; [ ] = dose if it differs, or a comment. Unless noted, calls follow the shape of the dose curve; as a rule, active = well fitted curve in the direction sought with a large enough effect; inconclusive = small, poorly fitted or top-dose-only effect, or another doubt; inactive = no such curve, though single readings can be large; an effect the other way counts as inactive or inconclusive. % is scaled to controls: 0 for no effect and ±100 for the full control effect; potency is read from the fitted curve at half-maximal effect.

`CN(C)CCNC(=O)c1cc(-c2ccccc2F)cc2c1OCCN2Cc1cccnc1` gave HEK293 tox 63µM*, NPR1 antag -25%[70.6 µM], NIH3T3 tox 40µM* and Luciferase inh inactive.
Cc1csc(NC(=O)c2nc3c(o2)CCN(Cc2ccc4[nH]ccc4c2)CC3)n1 was read as HEK293 tox 100µM*, NPR1 antag -17%[70.6 µM], NIH3T3 tox inconclusive and Luciferase inh 35µM*.
`Cc1ccc(CN2C[C@H]3CN(Cc4ccc(OC(F)(F)F)cc4)CCN3C2=O)cc1` gave HEK293 tox 71µM*, NPR1 antag inconclusive, NIH3T3 tox 50µM* and Luciferase inh inactive.
`Cc1cccc(-c2nc3ccc(C(=O)NCc4ccccc4F)cc3o2)n1` gave HEK293 tox 100µM* and NIH3T3 tox inconclusive.
O=C(CCC1CCN(C(=O)[C@H]2C[C@@H]3C=C[C@H]2C3)CC1)N1CCC(Cc2ccccc2)CC1 was read as HEK293 tox 45µM*, NPR1 antag inconclusive, NIH3T3 tox inconclusive and Luciferase inh inactive.
`O=C1Nc2ccccc2OCC12CCN(Cc1ccc(OC(F)(F)F)cc1)CC2` gave HEK293 tox inconclusive, NPR1 antag 16%, NIH3T3 tox -20% and Luciferase inh inactive.
For CN1c2cc(C(=O)Nc3ccc(C(N)=O)cc3)ccc2C(=O)N2CCCCC21 (stereo not given) the results were HEK293 tox -5%, NPR1 antag 0%, NIH3T3 tox inconclusive and Luciferase inh inactive.
Screening CCCc1nc(C(=O)N(C)CCCc2cnn(C)c2)cs1 returned HEK293 tox -8%, NPR1 antag 3%, NIH3T3 tox 5% and Luciferase inh inactive.
Screening O=C1CO[C@H]2CN(c3nccc(C(F)(F)F)n3)C[C@H]2N1Cc1ccc(F)cc1 returned HEK293 tox 100µM*, NPR1 antag -1%[70.6 µM], NIH3T3 tox inconclusive and Luciferase inh inactive.
For CC(=O)NC1CCN(C(=O)c2ccc(-c3ncccc3C#N)cc2)CC1 the results were HEK293 tox -23% and NIH3T3 tox -28%.
`Fc1ccc(-c2ccc3ncc(Nc4ccc5c(c4)OCCO5)n3n2)cc1` gave HEK293 tox inconclusive, NPR1 antag 1%[70.6 µM], NIH3T3 tox inconclusive and Luciferase inh inconclusive.
O=C(Nc1cccc(C(F)(F)F)c1)N[C@H]1[C@H](O)[C@@H](N2CCC(Cc3ccccc3)CC2)[C@@H]2OC[C@H]1O2 was read as HEK293 tox inconclusive, NPR1 antag -21%, NIH3T3 tox 35µM* and Luciferase inh inactive.
COc1cccc(CC(=O)N2CCN(C(=O)c3nnn4c3COC(c3ccccc3)C4)CC2)c1 (stereo not given) was read as HEK293 tox -8%, NPR1 antag -14%, NIH3T3 tox -2% and Luciferase inh inactive.
`Cc1ccc2oc(N3CCCC4(CCC(=O)N(Cc5cccnc5)C4)C3)nc2c1` (stereo not given) gave HEK293 tox 1%, NPR1 antag 5%, NIH3T3 tox inconclusive and Luciferase inh inactive.
For Cc1noc2c(NCCCn3ccnc3)cc(-c3ccccc3)nc12 the results were HEK293 tox inconclusive, NPR1 antag 3%[70.6 µM], NIH3T3 tox 11µM* and Luciferase inh inactive.
For C[S+](=O)([O-])Nc1cccc(-c2cc3c(ccn3Cc3ccncc3)c(N3CCOCC3)n2)c1 the results were HEK293 tox -22%, NPR1 antag -6%, NIH3T3 tox inconclusive and Luciferase inh inactive.
For CN1C(=O)[C@@H]2C[C@@H](CN2C2CCCC2)Oc2ccccc21 the results were HEK293 tox inconclusive, NPR1 antag -2%[70.6 µM], NIH3T3 tox inconclusive and Luciferase inh inactive.
For CC(C)(O)CCc1cccc(C(=O)N2CCC(Nc3ncccn3)CC2)c1 the results were HEK293 tox inconclusive, NPR1 antag -8%, NIH3T3 tox -27% and Luciferase inh inactive.
O=C(O)Cn1ccc2cc(OCCc3cccc(-c4ccc(F)cc4F)c3)cnc21 was read as HEK293 tox inconclusive, NPR1 antag 2%[70.6 µM], NIH3T3 tox -11%[138 µM] and Luciferase inh inconclusive.
For Cc1ccc(NC(=O)Cn2ccn3nc(-c4ccccc4)c(CO)c3c2=O)c(C)c1 the results were HEK293 tox 45µM*, NPR1 antag -11%, NIH3T3 tox inconclusive and Luciferase inh inactive.
`O=C(Nc1cccc2ccccc12)O[C@@H]1CO[C@H]2[C@@H]1OC[C@@H]2NC(=O)C1CCC1` gave HEK293 tox -8%[172 µM], NPR1 antag -2%[70.6 µM], NIH3T3 tox -6%[174 µM] and Luciferase inh inactive.
O=C1NCCOCCCN(C(=O)CC2CCCC2)[C@H]2CCCC[C@@H]12 was read as HEK293 tox 0%, NPR1 antag 1%, NIH3T3 tox inactive and Luciferase inh inactive.
Screening Cc1ccc(-c2ccc3nnc(CNC(=O)c4cccc(C(F)(F)F)c4)n3n2)cc1 returned HEK293 tox -1%, NPR1 antag 0%, NIH3T3 tox 1% and Luciferase inh inactive.
CC[C@H]1CN(C(=O)Nc2cccc(C(F)(F)F)c2)CC[C@H]1CC(=O)NCc1ccc(OC)cc1 was read as HEK293 tox 40µM*, NPR1 antag inconclusive, NIH3T3 tox inconclusive and Luciferase inh inactive.
`COC1CN(C(=O)Nc2cccc(C#N)c2)CCC(=O)N(C)c2ccccc21` (stereo not given) gave HEK293 tox -16%[57.5 µM] and NIH3T3 tox inconclusive.
O=C(NC1CC1)c1cc(C2CC2)nc2c1c(C1CCCN1)nn2-c1ccccc1 (stereo not given) was read as HEK293 tox 79µM* and NIH3T3 tox 32µM*.
COc1ccc2[nH]c3c(c2c1)CCNC31CCN(Cc2ccc(F)c(F)c2)CC1 was read as HEK293 tox inconclusive, NPR1 antag -12%, NIH3T3 tox 35µM* and Luciferase inh inactive.
For O=C(Nc1cccc(C(F)(F)F)c1)N[C@H]1CO[C@H]2[C@@H]1OC[C@@H]2n1nnnc1Oc1ccc(-n2ccnc2)cc1 the results were HEK293 tox 32µM*, NPR1 antag inconclusive, NIH3T3 tox 22µM* and Luciferase inh inactive.
Cn1cc(CN2CCN(c3cnccn3)CC2)c(-c2ccc(C3CCCCC3)cc2)n1 was read as HEK293 tox 25µM*, NPR1 antag 6%, NIH3T3 tox 79µM* and Luciferase inh 22µM*.
Screening O=c1[nH]c(C2CCCN(Cc3ccccc3)C2)nc2ccc(F)cc12 (stereo not given) returned HEK293 tox 50µM*!, NPR1 antag -12%[70.6 µM], NIH3T3 tox 28µM*! and Luciferase inh inactive.
COc1ccc(-c2ccc3ncc(Nc4cccc(F)c4)n3n2)cn1 was read as HEK293 tox 63µM*, NPR1 antag -16%[70.6 µM], NIH3T3 tox inconclusive and Luciferase inh inconclusive.
CCOC(=O)c1ccc(NC(=O)N2Cc3[nH]cnc3C[C@H]2c2nc(-c3cccc(C)c3)no2)cc1 was read as HEK293 tox inconclusive, NPR1 antag -30%, NIH3T3 tox inconclusive and Luciferase inh inconclusive.
COc1ccc(F)cc1-c1ccc(C(=O)O)cc1 was read as HEK293 tox inactive and NIH3T3 tox 2%[138 µM].

From PubChem
